From PubChem BioAssay
A selection: hits, their analogues and other compounds. The true share with any hit is near 7.9%.
HT1080 IDH1KD tx: HT-1080 IDH1 knockdown cell toxicity (counter line); Potency, µM (doses to about 46.1 µM), without a hit: at the top dose activity, negative = toxicity, actives largely listed as cytotoxic; HT-1080 IDH1 knockdown viability, ATP luminescence, 48 h; 360,000 compounds, 2% hits;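 also: 0% = DMSO wells and -100% = cell-free medium wells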
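Using the IDH1-knockdown HT-1080 line run in the same batch and compound series as the NT line, viability after 48 h at 37 °C was determined by CellTiter-Glo luminescence and expressed as % activity.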
SW480 rerep: induces DNA re-replication in SW480 colon adenocarcinoma cells; SW480 DNA re-replication, Hoechst DNA content imaging, 48 h; Potency, µM (titrated, usually from 46.1 µM), for inactives: top-dose re-replication activation, hits mostly activators; 340,000 compounds, 1.8% hits; also: % of control where 0% means no effect; nearly all actives have a fitted effect of over 55% in size
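250 cells/well; 23 nL cpd via pin tool; 48 hr, 37 C, 5% CO2; Hoechst 40 min; imager read of total nuclear intensity, ex 405/em 500-530 nm.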
HT1080-NT tox: kills 2HG-producing HT-1080-NT fibrosarcoma cells; HT-1080-NT fibrosarcoma viability, CellTiter-Glo ATP luminescence, 48 h; 360,000 compounds, 1.6% hits; AID 686970; Potency, µM (titrated, usually from 46.1 µM), for the others: at the highest dose activity, negative = less viability, hits mostly cytotoxic;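 also: NT is the 2HG producing partner of a matched IDH1 knockdown line; 0% = DMSO-treated cells and -100% = media-only wells without cells; nearly all actives have a fitted effect of over 55% in size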
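HT-1080-NT fibrosarcoma cells (2HG-overproducing), 750 cells/well in RPMI with 5% FBS, dosed after 2 h and incubated 48 h at 37C. CellTiter-Glo luminescence normalized to DMSO and no-cell wells; concentration-response curves fitted and classed.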
KB-V1 cytotox: kills drug-selected multidrug resistant KB-V1 cells; KB-V1 MDR cells viability, CellTiter-Glo, 72 h; Potency, µM (top dose mostly 46.1 µM), hits mostly cytotoxic; 400,000 compounds, 3.4% hits; AID 1347076; also: % is scaled to controls: 0 for no effect and ±100 for the full control effect; nearly all actives have a fitted effect of over 60% in size
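In this primary screen, KB-V1 cells overexpressing P-gp are incubated with library compounds (lowest to highest concentration) for 72 h at 37 degrees C before a luminescent ATP viability read.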
MCF10A rerep: DNA re-replication induction in MCF 10a cells; MCF 10A DNA re-replication, Hoechst nuclear intensity, 48 h; Potency, µM (highest dose often 46.1 µM), inactives show at the highest dose activity, positive = re-replication, most hits filed as activators; AID 624296; 350,000 compounds, 2.9% hits; also: % of control where 0% means no effect; nearly all actives have a fitted effect of over 50% in size
KB-3-1 tox: kills parental KB-3-1 adenocarcinoma cells; KB-3-1 viability, CellTiter-Glo ATP luminescence, 72 h; Potency, µM (titrated, usually from 46.1 µM), actives largely listed as cytotoxic; 400,000 compounds, 1.4% hits; also: % is scaled to controls: 0 for no effect and ±100 for the full control effect; nearly all actives have a fitted effect of over 60% in size
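Multi-concentration cytotoxicity screen in KB-3-1 cells grown in DMEM lacking phenol red with 10% FBS. After 72 h at 37 °C with compound, ATP-dependent luminescence was recorded.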
* = called active by the depositor; i = inactive; u = inconclusive; x = no result shown; [ ] = dose if it differs, or a comment. Calls follow the shape of the dose curve; as a rule, active = well fitted curve in the direction sought with a large enough effect; inconclusive = small, poorly fitted or top-dose-only effect, or another doubt; inactive = no such curve, though single readings can be large; an effect the other way counts as inactive or inconclusive. Potency is read from the fitted curve at half-maximal effect.

SMILES | HT1080 IDH1KD tx | SW480 rerep | HT1080-NT tox | KB-V1 cytotox | MCF10A rerep | KB-3-1 tox
O=C(c1cc2cc(F)ccc2[nH]1)N1CCCC(Nc2ccc(F)cc2)C1 (stereo not given) | u | -2% | -28% | i | 7% | i
O=c1nccc(N/N=C/c2ccccc2O)[nH]1 | u | u | 1.2µM* | i | 8% | 6.5µM*
O=C(NCC[C@H]1CC[C@@H](NC(=O)C2CCC2)[C@@H](CO)O1)c1cc(Cl)cc(Cl)c1 | 15% | x | 15% | i | x | i
C=CCNc1ncnc2c1ncn2C1OC(CO)C(O)C1O (stereo not given) | 18µM* | u | 9.2µM* | i | u | i
COc1ccc(-c2ccc(C(=O)NCc3ccc(N4CCN(C)CC4)cc3)c3occc23)c(C)c1 | u | x | 23µM* | i | x | u
CCc1cc(OCCN(C)C)ccc1Cl | -2% | -1% | 9% | i | 0% | i
COc1ccc(-c2noc(CCCC(=O)N3CCN(c4cc(C)ccc4C)CC3)n2)cc1 | -1% | -2% | -5% | i | 13µM* | i
c1ccc(CNc2ncnc3c2oc2ccccc23)nc1 | -2% | 0% | -4% | 21µM* | 6% | i
COc1ccc(Br)cc1CNC(=O)CN1C(=O)C(c2ccccc2)Oc2cccnc21 (stereo not given) | 2% | 1% | -5% | i | u | i
Cc1ccc(CNC(=O)CN2C(=O)CSc3ccc(S(=O)(=O)N4CCCCC4)cc32)cc1 | 0% | -11% | -5% | i | 0% | i
CCn1c(=O)c(=O)[nH]c2cc(C(=O)NCc3ccc(F)cc3)ccc21 | 1% | -4% | 6% | i | 14% | i
O=C(Nc1nc2ccccc2[nH]1)c1cc2ccccc2o1 | 7.3µM* | -10% | u | i | u | i
O=C(CN1CCC(C(=O)c2ccc(F)cc2)CC1)Nc1ccc(F)cc1 | -20% | -1% | -19% | u | 13% | i
Cc1[nH]c2ccccc2c1NC(=O)CN1CCN(c2cccc(C(F)(F)F)c2)CC1 | u | u | 18µM* | i | u | i
CCOC(=O)c1c(NC(=O)Cc2cccs2)sc(C(=O)NC2CCCC2)c1C | -22% | -9% | u | i | 25% | i
Cc1cc(NS(=O)(=O)c2ccc(NC(=S)NC(=O)c3cccnc3)cc2)no1 | 11% | 3.3µM* | 12% | i | -9% | i
COc1cc(OC)c(CN2CCc3c([nH]c4ccccc34)C2)cc1Br | u | -14% | 16µM* | i | 8% | u
COc1ccccc1NC(=O)C1=C(C)Nc2ncnn2C1c1ccc[nH]1 (stereo not given) | x | x | x | i | x | i
Cc1ccc(CSc2nc3sc(C)c(C)c3c(=O)n2Cc2ccco2)cc1 | 3% | -12% | 6% | i | -1% | i
CC(Oc1ccccc1F)C(=O)/C=C/N(C)C (stereo not given) | -22% | -1% | -5% | u | -31% | i
COc1ccc(CCNC(=O)C(=O)NCc2ccccc2)cc1OC | 21µM* | 18µM* | 16µM* | u | u | 21µM*
Cc1c(Cc2ccccc2)c(=O)oc2c(O)c(O)ccc12 | -21% | u | -1% | i | 21µM* | u
COc1cc(C(=O)Nc2cccc(NC(=O)c3cccs3)c2)cc(OC)c1OC | 0% | u | -3% | i | 0% | i
